Where “and” joins values, the source holds several entries; their conditions need not be identical. Equal entries are not always repeated. Records with an inconclusive call do not appear. Calls of active or inactive are those of the source. Unless noted, the call rests on the fitted dose curve.

The source of these data is PubChem BioAssay (NCATS).

Assay [1] deals with Estrogen receptor (Homo sapiens) (UniProt P03372). Kind of assay: qHTS assay for small molecule antagonists of estrogen receptor alpha signaling (AID 588513; active means well fitted curve in the direction sought with a large enough effect in the signal ratio, with a control signal flat, not every such curve was filed as active; the % refers to the signal ratio; further: on the % scale 0 is the no-effect control and ±100 the full control effect). The method, boiled down:
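Antagonist-mode qHTS in ER-alpha-UAS-bla HEK 293 cells: compound titration, 0.5nM estradiol for 18 h, CCF4 fluorescence, Hill-derived IC50.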

The target is the same in assay [2]. Kind of assay: qHTS assay for small molecule agonists of estrogen receptor alpha signaling (AID 588514).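 Further: 0% = vehicle only and 100% = reference agonist; nearly all actives have a fitted effect of over 70% in size.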 In a few lines: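 ER-alpha-UAS-bla GripTite HEK293 cells, 5000/well in 2% charcoal/dextran-stripped FBS medium, treated with compound titrations 18 h at 37 C. CCF4 beta-lactamase read by fluorescence after 2 h RT; normalised to 20 nM 17-beta-estradiol (100%) and DMSO (0%), Hill fit for EC50 and efficacy.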
On the technique in general: In qHTS, concentration-response curves come from the screen itself.

Assay [3] has as its target Glucocorticoid receptor (Homo sapiens) (UniProt P04150). Put plainly: qHTS assay for small molecule agonists of glucocorticoid receptor signaling (AID 588532; active means well fitted curve in the direction sought with a large enough effect in the signal ratio, with a control signal flat; the % refers to the signal ratio;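 further: 100% = dexamethasone at 0.1 µM and 0% = DMSO only wells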). The conditions noted are these: HeLa MMTV-bla, beta-lactamase ratio, agonist, 18 h; stronger effect = higher value; percent of dexamethasone control, DMSO zero. In a few lines:
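Using MMTV-bla HeLa cells in medium with 1% stripped FBS and 25 mM HEPES, compounds were titrated and incubated overnight-length (18 h). Beta-lactamase cleavage of CCF4 was quantified by dual-emission fluorescence.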

Assay [4] has the same target. Kind of assay: qHTS assay for small molecule antagonists of glucocorticoid receptor signaling (AID 588533; active means well fitted inhibition curve with a large enough effect in the signal ratio, with a control signal flat, not every such curve was filed as active; the % refers to the signal ratio;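 further: cells stimulated with 2 nM dexamethasone as agonist; on the % scale 0 is the no-effect control and ±100 the full control effect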). In a few lines: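 Antagonist-mode qHTS: compound titrations added to GRE-bla HeLa cells, then dexamethasone 2 nM final; 18 h, 37 C. CCF4 FRET fluorescence normalized to dexamethasone and DMSO; IC50 from Hill fit.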
Assay [5] has as its target Peroxisome proliferator-activated receptor delta (Homo sapiens) (UniProt Q03181). Kind of assay: qHTS assay for small molecule agonists of peroxisome proliferator-activated receptor delta signaling (AID 588534).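 Further: 0% = DMSO basal wells and 100% = positive control agonist at 10 µM.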 The method, boiled down:
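Cells carrying a PPAR-delta beta-lactamase reporter were treated with compounds for 18 h at 37 °C in agonist mode. CCF4 fluorescence was read after 2 h; EC50 and efficacy from Hill fits.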

The nature of assay [6]: qHTS assay for small molecule antagonists of peroxisome proliferator-activated receptor delta signaling (AID 588535; active means well fitted inhibition curve with a large enough effect in the signal ratio, with a control signal flat, not every such curve was filed as active; the % refers to the signal ratio;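 on max response: cells co-treated with a PPAR-delta agonist as stimulator during compound exposure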). The conditions noted are these: HEK293T PPARd-UAS-bla, beta-lactamase FRET ratio, 18 h; 460 nm channel. The method, boiled down: (§1)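 HEK293T PPAR-delta-UAS-bla cells, 4000/well, 2% charcoal/dextran FBS; 5 h 37 C; cpd titration; 18 h 37 C; CCF4 2 h RT; FI 460/530 nm; Hill fit → IC50, efficacy.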

The target of assay [7] is Peroxisome proliferator-activated receptor delta (Homo sapiens) (UniProt Q03181). Described as above. In a few lines:
as §1

Assay [8] has as its target Peroxisome proliferator-activated receptor gamma (Homo sapiens) (UniProt P37231). Kind of assay: qHTS assay for small molecule antagonists of peroxisome proliferator-activated receptor gamma signaling (AID 588537; active means well fitted inhibition curve with a large enough effect in the signal ratio, with a control signal flat, not every such curve was filed as active; the % refers to the signal ratio;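 further: reporter cells co-stimulated with 50 nM rosiglitazone agonist during compound treatment; % of control where 0% means no effect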). In a few lines:
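Antagonist mode, beta-lactamase reporter in HEK293; charcoal/dextran FBS 1%; 3000 cells/well, 37 C 6-6.5 h; cpd titration + rosiglitazone 50 nM final, 16 h 37 C; CCF4, 2 h RT; 460/530 nm; Hill fit → IC50, efficacy.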

Assay [9] in a line: qHTS assay for small molecule agonists of retinoid X receptor alpha signaling (AID 588544).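 On activation: 0% = DMSO basal wells and 100% = reference agonist.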 The conditions noted are these: HEK293T RXRa-UAS-bla, beta-lactamase reporter, 18 h; 530 nm emission.
Assay [10] deals with Retinoic acid receptor RXR-alpha (Homo sapiens) (UniProt P19793). The description is as above.
Sequence of Retinoic acid receptor RXR-alpha (Homo sapiens) (P19793 whole entry, looked up): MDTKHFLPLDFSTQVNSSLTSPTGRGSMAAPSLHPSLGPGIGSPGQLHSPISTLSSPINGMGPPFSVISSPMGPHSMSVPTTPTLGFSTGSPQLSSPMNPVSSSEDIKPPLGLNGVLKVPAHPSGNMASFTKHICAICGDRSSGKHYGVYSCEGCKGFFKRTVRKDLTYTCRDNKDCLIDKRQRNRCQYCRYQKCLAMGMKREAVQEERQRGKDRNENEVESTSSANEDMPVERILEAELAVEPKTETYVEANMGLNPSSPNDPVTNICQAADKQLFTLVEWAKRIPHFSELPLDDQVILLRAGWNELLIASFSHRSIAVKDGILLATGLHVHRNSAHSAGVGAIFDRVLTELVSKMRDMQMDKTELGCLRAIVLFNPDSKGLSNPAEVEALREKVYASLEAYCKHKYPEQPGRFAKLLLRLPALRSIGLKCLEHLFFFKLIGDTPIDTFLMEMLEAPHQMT
Assay [11] addresses Thyroid hormone receptor beta (Homo sapiens) (UniProt P10828). Put plainly: qHTS assay for small molecule agonists of thyroid hormone receptor beta signaling (AID 588545).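 Further: 0% = DMSO only and 100% = 10 nM T3.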 In a few lines:
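TR-UAS-bla-GripTite HEK 293 cells in medium with 2% charcoal/dextran FBS, 0.1 mM NEAA and 1 mM sodium pyruvate were treated with titrated compounds for 18 hrs at 37 C. Beta-lactamase reporter was read with CCF4 dye (ex 405, em 460/530 nm); EC50 from Hill fits.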

Assay [12] in a line: qHTS assay for small molecule antagonists of retinoid X receptor alpha signaling (AID 588546; active means well fitted inhibition curve with a large enough effect in the signal ratio, with a control signal flat, not every such curve was filed as active; the % refers to the signal ratio;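 further: cells stimulated with 9-cis-retinoic acid as agonist; on the % scale 0 is the no-effect control and ±100 the full control effect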). The following applies: HEK293T RXRa-UAS-bla, beta-lactamase ratio, antagonist mode; measured here: W530 green channel, cytotoxicity proxy. The method, boiled down:
(§2)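 Beta-lactamase reporter inhibition, read as CCF4 fluorescence ratio (ex 405, em 460/530 nm) after 2 h at RT. HEK293T UAS-bla cells, 2500/well, were stimulated with 9-cis-RA at 500 or 100 nM final alongside test compound for 18 h at 37 C.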

Assay [13] deals with Retinoic acid receptor RXR-alpha (Homo sapiens) (UniProt P19793). The assay is described as above. The conditions noted are these: HEK293T RXRa-UAS-bla, beta-lactamase ratio, antagonist mode. In a few lines: as §2
Assay [14] concerns the target Thyroid hormone receptor beta (Homo sapiens) (UniProt P10828). Put plainly: qHTS assay for small molecule antagonists of thyroid hormone receptor beta signaling (AID 588547; active means well fitted inhibition curve with a large enough effect in the signal ratio, with a control signal flat, not every such curve was filed as active; the % refers to the signal ratio;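 further: cells stimulated with 0.4 nM T3 agonist during compound exposure; series mostly up to about 77 µM; on the % scale 0 is the no-effect control and ±100 the full control effect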). The following applies: TR-UAS-bla HEK293, beta-lactamase ratio, antagonist mode, 18 h. The method, boiled down:
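Inhibition of T3-driven (0.4nM final) beta-lactamase reporter activity was measured over 0.59 nM to 92 uM compound after 18 h at 37 C. The cells were GripTite HEK293 TR-UAS-bla in charcoal/dextran-stripped serum, with CCF4 ratio read-out and IC50 from Hill fits.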

The nature of assay [15]: qHTS assay for small molecule agonists of the antioxidant response element (ARE) signaling pathway (AID 651741; active means well fitted activation curve with a large enough effect in the signal ratio; the % refers to the signal ratio; further: % of control where 0% means no effect). The method, boiled down: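 Quantitative HTS in HepG2 cells stably expressing an ARE-beta-lactamase reporter; 16 h compound exposure at 37 C, followed by 2 h room-temperature incubation with LiveBLAzer B/G FRET substrate and fluorescence measurement.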
Assay [16] in a line: qHTS assay for small molecule activators of the p53 signaling pathway (AID 651743; active means well fitted activation curve with a large enough effect in the signal ratio, not every such curve was filed as active; the % refers to the signal ratio; further: series mostly up to about 92 µM; % of control where 0% means no effect). The following applies: HCT-116 p53RE-bla, beta-lactamase FRET ratio, 16 h; activation: stronger effect = higher value. The method, boiled down:
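Read-out is fluorescence intensity from the LiveBLAzer B/G FRET substrate, added for 2 hours at room temperature after HCT-116 p53RE-bla cells had been incubated with compounds for 16 hours at 37 C.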

Assay [17] is described as follows: qHTS assay for environmental chemicals that activate the Aryl hydrocarbon Receptor (AhR) signaling pathway (AID 651777; active means well fitted curve in the direction sought with a large enough effect; an effect the other way counts as inactive or inconclusive; further: % of control where 0% means no effect; nearly all actives have a fitted effect of over 15% in size). The conditions noted are these: 1A2-DRE human hepatoma cells, luciferase, 24 h; activation: stronger effect = higher value. In a few lines:
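Quantitative HTS in stably transfected human liver-derived cells whose luciferase gene sits downstream of the CYP1A2 promoter and dioxin response element. After 24 hr exposure at 37 C, One-Glo luminescence was measured.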

The target in assay [18] is Peroxisome proliferator-activated receptor alpha (Homo sapiens) (UniProt Q07869). Kind of assay: qHTS assay for small molecule agonists of the peroxisome proliferator-activated receptor alpha (PPARalpha) signaling pathway (AID 651778; active means well fitted curve in the direction sought with a large enough effect; an effect the other way counts as inactive or inconclusive; further: % of control where 0% means no effect). The conditions noted are these: PathHunter PPARalpha complementation, chemiluminescence, 6 h; stronger effect = higher value. The method, boiled down:
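Chemiluminescence from complemented enzyme reported PPARalpha activation in cells after 6 hr of compound treatment at 37 C. The detection reagent was incubated for 60 min at room temperature, and compounds were scored as agonists.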

A short description of assay [19]: qHTS assay for small molecule agonists of the antioxidant response element (ARE) signaling pathway measured by Nrf2-dependant transcriptional activity (AID 720636; active means well fitted curve in the direction sought with a large enough effect in the repeat runs; an effect the other way counts as inactive or inconclusive; further: % of control where 0% means no effect). In a few lines: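 Quantitative HTS format in HepG2 cells stably expressing an ARE-luciferase reporter; 16 hr compound treatment at 37 C, luciferase signal detected with ONE-Glo.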
Assay [20] can be described thus: qHTS assay for cell viability of HEK293 cells (AID 743288; active means well fitted curve in the direction sought with a large enough effect; an effect the other way counts as inactive or inconclusive; further: on the % scale 0 is the no-effect control and ±100 the full control effect; nearly all actives have a fitted effect of over 50% in size). The conditions noted are these: ATP luminescence (CellTiter-Glo), 18 h; max response: stronger effect = lower value. In a few lines: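 Luminescent ATP quantitation served as the viability read-out. Cells (parental HEK293, 2,000/well) received compounds after at least 5 h at 37 C and were exposed for 18 h before a 30 min room-temperature reagent step.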

Assay [21] is described as follows: qHTS assay for cell viability of the p53RE-bla HCT-116 cell line (AID 743292; active means well fitted curve in the direction sought with a large enough effect; an effect the other way counts as inactive or inconclusive; further: on the % scale 0 is the no-effect control and ±100 the full control effect; nearly all actives have a fitted effect of over 55% in size). In a few lines:
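Viability of compound-treated p53RE-bla HCT-116 cells is taken from ATP-dependent luciferase luminescence. Treatment lasts 16 h at 37 C after a 5 h settling period; detection follows 30 min at room temperature.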

Assay [22] is described as follows: qHTS for Inhibitors of the Functional Ribonucleoprotein Complex (vRNP) of Lassa (LASV) Arenavirus: LASV Primary Screen - GLuc reporter signal (AID 1347082; calls by dose curve; tested in HEK293 reporter line; further: series mostly up to about 57 µM; on the % scale 0 is the no-effect control and ±100 the full control effect; nearly all actives have a fitted effect of over 60% in size).
The nature of assay [23]: qHTS for Inhibitors of the Functional Ribonucleoprotein Complex (vRNP) of Lassa (LASV) Arenavirus: Viability assay - alamar blue signal for LASV Primary Screen (AID 1347083; calls by dose curve; tested in HEK293 reporter line; further: series mostly up to about 57 µM; on the % scale 0 is the no-effect control and ±100 the full control effect; nearly all actives have a fitted effect of over 80% in size).
The nature of assay [24]: qHTS for Inhibitors of the Functional Ribonucleoprotein Complex (vRNP) of Lymphocytic Choriomeningitis Arenaviruses (LCMV): Viability assay - alamar blue signal for LCMV Primary Screen (AID 1347085; calls by dose curve; tested in HEK293 reporter line; further: series mostly up to about 57 µM; on the % scale 0 is the no-effect control and ±100 the full control effect; nearly all actives have a fitted effect of over 80% in size).
Assay [25] concerns the target Nucleoprotein (Lymphocytic choriomeningitis virus (strain Armstrong)) (UniProt P09992). Kind of assay: qHTS for Inhibitors of the Functional Ribonucleoprotein Complex (vRNP) of Lymphocytic Choriomeningitis Arenaviruses (LCMV): LCMV Primary Screen - GLuc reporter signal (AID 1347086). Further: series mostly up to about 57 µM; on the % scale 0 is the no-effect control and ±100 the full control effect; nearly all actives have a fitted effect of over 70% in size.
In assay [26] the target is Nuclear receptor subfamily 1 group I member 2 (Rattus norvegicus) (UniProt Q9R1A7). Put plainly: qHTS assay for small molecule activators of the rat pregnane X receptor (rPXR) signaling pathway (AID 651751; call rule not given here; further: 0% is about no effect). The conditions noted are these: rPXR reporter cells, luciferase (One-Glo), 24 h.
A short description of assay [27]: qHTS assay for small molecule activators of the human pregnane X receptor (PXR) signaling pathway (AID 720659; call rule not given here; further: 0% is about no effect).
The target in assay [28] is Alpha-galactosidase (Coffea arabica) (UniProt Q42656). Put plainly: Counterscreen for Glucocerebrosidase Inhibitors: qHTS Assay for Coffee Bean alpha-Galactosidase at pH 4.5 (AID 957; active means well fitted curve in the direction sought with a large enough effect; an effect the other way counts as inactive or inconclusive;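 further: series mostly up to about 77 µM; plate controls were enzyme alone for no effect and no enzyme for full effect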). In a few lines: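 Coffee bean enzyme (2 nM) with 80 uM 4-methylumbelliferyl alpha-D-galactopyranoside in 50 mM citric acid, 0.005% Tween-20, pH 4.5, 20 min at room temperature; compounds 0.7 nM–77 uM. Stopped at pH 10, fluorescence 365/440 nm; AC50 from Hill fits.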
Sequence of Alpha-galactosidase (Coffea arabica) (Q42656 whole entry, looked up): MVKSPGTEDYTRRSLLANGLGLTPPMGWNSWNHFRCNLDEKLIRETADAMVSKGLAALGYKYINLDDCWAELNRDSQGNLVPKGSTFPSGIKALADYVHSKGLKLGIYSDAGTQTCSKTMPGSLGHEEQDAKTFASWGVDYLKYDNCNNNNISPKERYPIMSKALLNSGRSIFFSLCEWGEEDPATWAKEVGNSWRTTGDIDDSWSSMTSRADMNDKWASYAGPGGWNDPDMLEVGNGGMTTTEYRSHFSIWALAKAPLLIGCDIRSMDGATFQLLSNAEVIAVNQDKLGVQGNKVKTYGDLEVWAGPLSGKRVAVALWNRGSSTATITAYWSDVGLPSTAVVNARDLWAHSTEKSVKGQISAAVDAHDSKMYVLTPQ
(Counterscreens check selectivity or assay interference.)

The target is the same in assay [29]. Kind of assay: Counterscreen for Glucocerebrosidase Inhibitors: qHTS Assay for Coffee Bean alpha-Galactosidase at pH 5.9 (AID 998; active means well fitted curve in the direction sought with a large enough effect; an effect the other way counts as inactive or inconclusive;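 further: plate controls were uninhibited enzyme for no effect and no-enzyme basal signal for full effect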). In a few lines: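 Compounds were titrated from 0.7 nM to 77 uM against green coffee bean alpha-galactosidase (2 nM) using 80 uM fluorogenic 4-methylumbelliferyl substrate. After 20 min at room temperature, reactions were stopped at pH 10 and read by fluorescence.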

The nature of assay [30]: Inducers of the Endoplasmic Reticulum Stress Response (ERSR) in human glioma: Validation (AID 504836; active means well fitted curve in the direction sought with a large enough effect; an effect the other way counts as inactive or inconclusive; further: 0% is about no effect). In a few lines: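 ERSR induction read as luciferase luminescence (Bright-Glo, 10 min at room temperature) in stably transfected human U87-MG glioma cells exposed to compounds for 16 h, using GRP78 as sensor.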
Assay [31] deals with Bile acid receptor (Homo sapiens) (UniProt Q96RI1). Kind of assay: qHTS assay for small molecule agonists of farnesoid X receptor signaling (AID 588527).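 Further: series mostly up to about 77 µM; 0% = vehicle basal and 100% = reference agonist.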 The following applies: HEK293T FXR-UAS-bla, beta-lactamase ratio, 16 h; activation: stronger effect = higher value. In a few lines: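 FXR-UAS-bla HEK293T, 10% dialyzed FBS; cpds up to 92 uM titration, 16 h 37 C; CCF4 dye 2 h RT; fluorescence. Normalized to chenodeoxycholic acid 100 uM (100%) and DMSO (0%); Hill fit gives EC50, efficacy.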
Sequence of Bile acid receptor (Homo sapiens) (Q96RI1 whole entry, looked up): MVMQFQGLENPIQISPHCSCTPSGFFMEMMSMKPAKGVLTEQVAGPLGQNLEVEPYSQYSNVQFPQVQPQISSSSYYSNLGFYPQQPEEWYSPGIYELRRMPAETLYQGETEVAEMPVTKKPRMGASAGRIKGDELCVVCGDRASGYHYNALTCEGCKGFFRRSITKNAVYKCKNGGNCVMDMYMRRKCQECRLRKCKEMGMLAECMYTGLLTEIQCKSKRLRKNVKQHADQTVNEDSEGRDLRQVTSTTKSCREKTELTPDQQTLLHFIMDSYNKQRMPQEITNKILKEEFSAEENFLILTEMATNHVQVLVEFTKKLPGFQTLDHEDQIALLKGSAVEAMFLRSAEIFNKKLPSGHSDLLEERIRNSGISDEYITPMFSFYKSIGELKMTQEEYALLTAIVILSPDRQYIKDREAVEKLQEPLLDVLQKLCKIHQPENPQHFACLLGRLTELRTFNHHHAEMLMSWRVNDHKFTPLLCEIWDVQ

Sequence of Peroxisome proliferator-activated receptor delta (Homo sapiens) (Q03181 whole entry, looked up): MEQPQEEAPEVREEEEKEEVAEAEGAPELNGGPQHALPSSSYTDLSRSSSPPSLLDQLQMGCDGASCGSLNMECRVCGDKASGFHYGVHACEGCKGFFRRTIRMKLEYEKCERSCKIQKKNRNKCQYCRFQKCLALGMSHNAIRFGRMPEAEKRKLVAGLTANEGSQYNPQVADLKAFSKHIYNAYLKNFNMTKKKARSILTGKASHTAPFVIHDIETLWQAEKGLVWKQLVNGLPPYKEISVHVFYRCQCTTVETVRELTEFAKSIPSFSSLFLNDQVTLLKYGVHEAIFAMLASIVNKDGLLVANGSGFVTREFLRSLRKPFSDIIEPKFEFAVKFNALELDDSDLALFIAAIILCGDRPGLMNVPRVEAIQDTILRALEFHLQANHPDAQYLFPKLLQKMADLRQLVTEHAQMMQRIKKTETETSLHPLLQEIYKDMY
Sequence of Nucleoprotein (Lymphocytic choriomeningitis virus (strain Armstrong)) (P09992 whole entry, looked up): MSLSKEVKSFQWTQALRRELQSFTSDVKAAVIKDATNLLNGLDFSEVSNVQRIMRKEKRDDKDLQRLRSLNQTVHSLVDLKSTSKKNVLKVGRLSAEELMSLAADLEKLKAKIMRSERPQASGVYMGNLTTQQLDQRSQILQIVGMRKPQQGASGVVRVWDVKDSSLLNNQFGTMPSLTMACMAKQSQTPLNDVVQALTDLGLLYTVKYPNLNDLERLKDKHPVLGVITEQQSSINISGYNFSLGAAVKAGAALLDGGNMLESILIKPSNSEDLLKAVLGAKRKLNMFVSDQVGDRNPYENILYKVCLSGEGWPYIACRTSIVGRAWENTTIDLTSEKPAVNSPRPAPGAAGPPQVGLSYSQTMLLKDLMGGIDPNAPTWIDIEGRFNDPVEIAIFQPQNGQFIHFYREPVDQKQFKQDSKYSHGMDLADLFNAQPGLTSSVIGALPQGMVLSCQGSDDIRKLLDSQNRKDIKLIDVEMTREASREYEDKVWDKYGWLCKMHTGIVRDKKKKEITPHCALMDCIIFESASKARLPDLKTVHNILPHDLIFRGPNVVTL
Sequence of Thyroid hormone receptor beta (Homo sapiens) (P10828 whole entry, looked up): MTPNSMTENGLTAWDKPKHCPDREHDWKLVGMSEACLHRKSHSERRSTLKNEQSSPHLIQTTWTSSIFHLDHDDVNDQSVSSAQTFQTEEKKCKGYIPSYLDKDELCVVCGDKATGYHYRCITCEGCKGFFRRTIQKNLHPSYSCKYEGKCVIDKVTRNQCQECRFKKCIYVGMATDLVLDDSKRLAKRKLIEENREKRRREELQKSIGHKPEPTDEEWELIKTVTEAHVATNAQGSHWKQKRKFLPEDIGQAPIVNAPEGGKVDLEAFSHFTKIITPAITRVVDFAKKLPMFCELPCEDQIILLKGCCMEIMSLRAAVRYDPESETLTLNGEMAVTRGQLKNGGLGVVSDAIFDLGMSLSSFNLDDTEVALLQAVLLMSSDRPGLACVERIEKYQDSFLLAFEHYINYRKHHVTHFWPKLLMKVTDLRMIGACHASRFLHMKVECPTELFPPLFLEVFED
Sequence of Glucocorticoid receptor (Homo sapiens) (P04150 whole entry, looked up): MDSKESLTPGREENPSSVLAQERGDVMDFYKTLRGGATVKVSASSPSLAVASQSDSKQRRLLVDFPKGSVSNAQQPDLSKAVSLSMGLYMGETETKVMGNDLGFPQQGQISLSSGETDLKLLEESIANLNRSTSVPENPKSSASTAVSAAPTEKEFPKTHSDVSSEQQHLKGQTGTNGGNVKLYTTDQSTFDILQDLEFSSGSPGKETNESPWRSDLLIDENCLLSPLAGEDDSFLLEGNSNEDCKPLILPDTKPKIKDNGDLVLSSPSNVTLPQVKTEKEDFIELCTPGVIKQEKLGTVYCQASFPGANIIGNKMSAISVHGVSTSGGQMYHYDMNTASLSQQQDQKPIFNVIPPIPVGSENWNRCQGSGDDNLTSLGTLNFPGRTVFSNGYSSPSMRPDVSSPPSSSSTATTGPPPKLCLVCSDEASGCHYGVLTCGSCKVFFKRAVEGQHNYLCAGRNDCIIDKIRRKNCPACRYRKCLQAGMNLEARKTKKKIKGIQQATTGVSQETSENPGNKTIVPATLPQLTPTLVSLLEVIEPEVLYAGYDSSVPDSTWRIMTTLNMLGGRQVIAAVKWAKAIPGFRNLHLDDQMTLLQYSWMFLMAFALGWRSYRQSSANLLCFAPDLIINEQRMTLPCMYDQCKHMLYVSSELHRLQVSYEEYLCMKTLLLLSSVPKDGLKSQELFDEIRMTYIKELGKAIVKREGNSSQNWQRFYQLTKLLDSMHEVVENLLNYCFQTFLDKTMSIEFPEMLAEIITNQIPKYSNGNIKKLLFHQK
Sequence of Estrogen receptor (Homo sapiens) (P03372 whole entry, looked up): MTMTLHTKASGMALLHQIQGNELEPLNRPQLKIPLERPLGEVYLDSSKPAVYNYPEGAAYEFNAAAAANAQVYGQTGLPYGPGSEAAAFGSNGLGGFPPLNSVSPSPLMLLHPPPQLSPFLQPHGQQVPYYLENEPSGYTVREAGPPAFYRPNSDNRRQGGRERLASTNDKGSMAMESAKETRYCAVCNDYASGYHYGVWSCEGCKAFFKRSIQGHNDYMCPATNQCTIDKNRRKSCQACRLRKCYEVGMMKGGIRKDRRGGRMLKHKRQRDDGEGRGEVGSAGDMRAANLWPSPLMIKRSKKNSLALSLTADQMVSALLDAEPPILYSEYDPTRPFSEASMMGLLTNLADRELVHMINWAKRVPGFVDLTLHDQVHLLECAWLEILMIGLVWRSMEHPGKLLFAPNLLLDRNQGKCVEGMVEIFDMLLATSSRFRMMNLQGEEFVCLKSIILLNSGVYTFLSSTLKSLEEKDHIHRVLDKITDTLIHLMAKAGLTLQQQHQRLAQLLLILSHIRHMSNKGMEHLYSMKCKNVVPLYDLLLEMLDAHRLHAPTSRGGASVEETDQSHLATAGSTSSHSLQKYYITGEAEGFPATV
Sequence of Peroxisome proliferator-activated receptor alpha (Homo sapiens) (Q07869 whole entry, looked up): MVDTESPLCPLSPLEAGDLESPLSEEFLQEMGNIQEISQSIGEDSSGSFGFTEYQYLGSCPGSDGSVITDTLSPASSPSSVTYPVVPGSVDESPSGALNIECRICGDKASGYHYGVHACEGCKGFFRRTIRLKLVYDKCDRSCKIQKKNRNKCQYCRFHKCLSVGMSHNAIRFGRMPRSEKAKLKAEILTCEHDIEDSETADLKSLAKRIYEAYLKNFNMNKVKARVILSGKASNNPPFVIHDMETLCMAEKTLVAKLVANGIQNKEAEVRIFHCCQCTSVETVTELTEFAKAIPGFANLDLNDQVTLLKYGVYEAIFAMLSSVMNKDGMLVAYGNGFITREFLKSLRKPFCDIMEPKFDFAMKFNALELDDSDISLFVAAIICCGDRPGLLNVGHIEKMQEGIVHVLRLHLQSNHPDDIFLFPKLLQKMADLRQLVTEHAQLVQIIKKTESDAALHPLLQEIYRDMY

As to `C[C@H]1O[C@H](OC2[C@@H](O)[C@@H](O)C(O)[C@H](O)[C@H]2O)[C@@H](N)C[C@@H]1N=C(N)C(=O)O` (stereo not given in full), the Potency entry in assay [1], in assay [2], in assay [4], in assay [5], in assay [8] and in assay [11] was “inactive” each time. Further, the Potency result in [15], in assay [19], in assay [22], in assay [23], in assay [24] and in assay [25] was “inactive” throughout. Further, the values for the activation in [3], in assay [16] and in [17] were -3.89% (inactive), 0.472% (inactive) and -0.0561% (inactive), respectively. For the same compound, the max response in assay [6] is -16.5%; in assay [9], -7.18%; in assay [12], -6.74%; in [13], -1.33% (inactive); in [18], -0.85% (inactive); in assay [20], 0.169% (inactive). The max response in assay [26] is -0.488% (inactive). For the same compound, the result in assay [7], in assay [10], in assay [21] and in assay [27] was inactive. In assay [14], the activity change % (negative = inhibition) was 1.51% (inactive).
As for `NC(=NCc1ccccc1)NC(=O)c1nc(Cl)c(N)nc1N`, the outcome in [28], in assay [29] and in assay [30] was inactive. The Potency result in [22], in assay [23], in [24] and in assay [25] was “inactive” each time.
Regarding `CS(C)=O`, the activation in assay [31] was -2.1% (inactive). The Potency entry in [5], in [22], in [23], in [24] and in assay [25] was “inactive” throughout.
For `C=CC(C)(O)CCC=C(C)C` (stereo not given), in assay [31], the activation was -2.97% (inactive) and 2.71% (inactive). Further, the Potency result in assay [22], in [23], in [24] and in assay [25] was “inactive” throughout.
